According to article PMC8222333, “AsCas12a ultra nuclease facilitates the rapid generation of therapeutic cell medicines”:
Numbering of substitutions follows the chain as printed.

B1: ATCT (dsDNA)
DNA 1: GCTATCTAGTGCTCAGTACGCACTGATCTAGGAAACTTCTGGCAGGACCAGGTCATGAGATCGGAAGAGCACACGTCTGAACTCCAGTCA
DNA 2: TGACTGGAGTTCAGACGTGTGCTCTTCCGATCTCATGACCTGGTCCTGCCAGAAGTTTCCTAGATCAGTGCGTACTGAGCACTAGATAGC
RNA: AAUUUCUACUCUUGUAGAUAGGAAACUUCUGGCAGGACC
B2: GCCA (dsDNA)
DNA 1: B1 DNA 1 with A26G, T27C, T29A
DNA 2: B1 DNA 2 with A62T, A64G, T65C
RNA: B1 RNA
B3: CATG (dsDNA)
DNA 1: B1 DNA 1 with A26C, T27A, C28T, T29G
DNA 2: B1 DNA 2 with A62C, G63A, A64T, T65G
RNA: B1 RNA
B4: CCCG (dsDNA)
DNA 1: B1 DNA 1 with A26C, T27C, T29G
DNA 2: B1 DNA 2 with A62C, A64G, T65G
RNA: B1 RNA
B5: GATC (dsDNA)
DNA 1: B1 DNA 1 with A26G, T27A, C28T, T29C
DNA 2: B1 DNA 2 with A62G, G63A, A64T, T65C
RNA: B1 RNA
B6: CCCA (dsDNA)
DNA 1: B1 DNA 1 with A26C, T27C, T29A
DNA 2: B1 DNA 2 with A62T, A64G, T65G
RNA: B1 RNA
B7: CTAT (dsDNA)
DNA 1: B1 DNA 1 with A26C, C28A
DNA 2: B1 DNA 2 with G63T, T65G
RNA: B1 RNA
B8: CATA (dsDNA)
DNA 1: B1 DNA 1 with A26C, T27A, C28T, T29A
DNA 2: B1 DNA 2 with A62T, G63A, A64T, T65G
RNA: B1 RNA
B9: CGTT (dsDNA)
DNA 1: B1 DNA 1 with A26C, T27G, C28T
DNA 2: B1 DNA 2 with G63A, A64C, T65G
RNA: B1 RNA
B10: CTAG (dsDNA)
DNA 1: B1 DNA 1 with A26C, C28A, T29G
DNA 2: B1 DNA 2 with A62C, G63T, T65G
RNA: B1 RNA
B11: CTGT (dsDNA)
DNA 1: B1 DNA 1 with A26C, C28G
DNA 2: B1 DNA 2 with G63C, T65G
RNA: B1 RNA
B12: CACT (dsDNA)
DNA 1: B1 DNA 1 with A26C, T27A
DNA 2: B1 DNA 2 with A64T, T65G
RNA: B1 RNA
B13: ATGC (dsDNA)
DNA 1: B1 DNA 1 with C28G, T29C
DNA 2: B1 DNA 2 with A62G, G63C
RNA: B1 RNA
B14: CATC (dsDNA)
DNA 1: B1 DNA 1 with A26C, T27A, C28T, T29C
DNA 2: B1 DNA 2 with A62G, G63A, A64T, T65G
RNA: B1 RNA
B15: CTCT (dsDNA)
DNA 1: B1 DNA 1 with A26C
DNA 2: B1 DNA 2 with T65G
RNA: B1 RNA

The binders below were run against dAsCas12a E174R (Acidaminococcus sp., UniProt U2UMQ6 1-1307, E174R;D908A;E993A;D1235A) (assay: Spec-seq (native PAGE EMSA with sequencing of bound and unbound); 25 mM Tris-HCl pH 7.4, 150 mM KCl, 5 mM MgCl2, 10% glycerol, 1 mM DTT, 40 ng/uL salmon sperm DNA; 400 nM Cas12a, 480 nM crRNA, 50 nM library, 37 C 1 h; native PAGE at room temperature; high values mean tight binding). Conditions: protein: recombinant.
With B1 the binding signal was -8.78 lnKA.
B2 gave a binding signal of -8.91 lnKA.
B3 was tested, and the binding signal was -8.38 lnKA.
B4 showed a binding signal of -8.56 lnKA.
Work on B5 yielded a binding signal of -8.27 lnKA.
B6 gave a binding signal of -8.63 lnKA.
Binder B7 has a binding signal of -8.81 lnKA.
Work on B8 yielded a binding signal of -7.55 lnKA.
B9 gave a binding signal of -8.95 lnKA.
For B10, the binding signal was -8.81 lnKA.
Work on B11 yielded a binding signal of -8.89 lnKA.
Work on B12 yielded a binding signal of -8.98 lnKA.
Work on B13 yielded a binding signal of -8.95 lnKA.
B14 showed a binding signal of -8.78 lnKA.
Binder B15 has a binding signal of -8.73 lnKA.

These binders were tested against dAsCas12a S542R (Acidaminococcus sp., UniProt U2UMQ6 1-1307, S542R;D908A;E993A;D1235A) in the same assay as above. Conditions: protein: recombinant.
Work on B1 yielded a binding signal of -7.09 lnKA.
B2 gave a binding signal of -6.67 lnKA.
In the case of B3, the binding signal is reported as -8.49 lnKA.
B4 was tested, and the binding signal was -6.18 lnKA.
Binder B5 has a binding signal of -8.34 lnKA.
Work on B6 yielded a binding signal of -6.21 lnKA.
For B7, the binding signal was -8.52 lnKA.
B8 showed a binding signal of -8.31 lnKA.
B9 showed a binding signal of -8.31 lnKA.
In the case of B10, the binding signal is reported as -8.57 lnKA.
For B11, the binding signal was -8.52 lnKA.
Work on B12 yielded a binding signal of -8.41 lnKA.
With B13 the binding signal was -8.32 lnKA.
B14 was tested, and the binding signal was -8.13 lnKA.
Work on B15 yielded a binding signal of -7.58 lnKA.

What follows are binders tested against d-enCas12a (Acidaminococcus sp., UniProt U2UMQ6 1-1307, E174R;S542R;K548R;D908A;E993A;D1235A) in the same assay as above. Conditions: protein: recombinant.
B1 showed a binding signal of -3.06 lnKA.
B2 showed a binding signal of -4.72 lnKA.
B3 was tested, and the binding signal was -4.73 lnKA.
Binder B4 has a binding signal of -4.37 lnKA.
In the case of B5, the binding signal is reported as -3.86 lnKA.
Work on B6 yielded a binding signal of -3.48 lnKA.
B7 showed a binding signal of -5.65 lnKA.
In the case of B8, the binding signal is reported as -2.95 lnKA.
Binder B9 has a binding signal of -5.2 lnKA.
For B10, the binding signal was -5.78 lnKA.
For B11, the binding signal was -5.79 lnKA.
B12 was tested, and the binding signal was -4.47 lnKA.
B13 was tested, and the binding signal was -5.32 lnKA.
Binder B14 has a binding signal of -3.35 lnKA.
B15 was tested, and the binding signal was -3.44 lnKA.

What follows are binders tested against d-enCas12a-Ultra (Acidaminococcus sp., UniProt U2UMQ6 1-1307, E174R;S542R;K548R;M537R;F870L;D908A;E993A;D1235A) in the same assay as above. Conditions: protein: recombinant.
In the case of B1, the binding signal is reported as -0.664 lnKA.
With B2 the binding signal was -1.33 lnKA.
B3 gave a binding signal of -2.28 lnKA.
B4 showed a binding signal of -0.97 lnKA.
B5 showed a binding signal of -1.57 lnKA.
In the case of B6, the binding signal is reported as -0.7 lnKA.
In the case of B7, the binding signal is reported as -3.31 lnKA.
B8 gave a binding signal of -0.95 lnKA.
With B9 the binding signal was -2.1 lnKA.
Work on B10 yielded a binding signal of -3.2 lnKA.
Binder B11 has a binding signal of -3.21 lnKA.
In the case of B12, the binding signal is reported as -1.3 lnKA.
For B13, the binding signal was -2.52 lnKA.
In the case of B14, the binding signal is reported as -1.16 lnKA.
Binder B15 has a binding signal of -0.714 lnKA.

Each binder was assayed against dAsCas12a K548R (Acidaminococcus sp., UniProt U2UMQ6 1-1307, K548R;D908A;E993A;D1235A) in the same assay as above. Conditions: protein: recombinant.
For B14, the binding signal was -8.88 lnKA.
